# SARS PLpro yeast-1 = SARS-CoV PLP inhibition in yeast; S. cerevisiae expressing SARS-CoV PLpro, growth rescue; Potency, µM (highest dose often 32.9 µM), without a hit: at the highest dose activity, positive = growth rescue, actives largely listed as activators; 330,000 compounds, 0.19% hits; calls by dose curve; further: potency means the concentration at half of the fitted maximal effect; 0% is about no effect; nearly all actives have a fitted effect of over 55% in size
# AmpC no deterg = blocks E. coli AmpC beta-lactamase in detergent-free assay. P00811. AmpC nitrocefin hydrolysis, absorbance 480 nm, 0.0001% Triton. Potency, µM (doses to about 57.1 µM), for the others: at the highest dose activity change, negative = inhibition, hits mostly inhibitors. 330,000 compounds, 0.52% hits. AID 485341;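 further: potency means the concentration at half of the fitted maximal effect; plate controls were no compound for no effect and no enzyme for full effect; nearly all actives have a fitted effect of over 20% in size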
#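 AmpC (5.3 nM in the dispensed reagent) in 20 mM phosphate pH 7.0 with 0.01% (detergent screen) or 0.0001% Triton X-100 was preincubated with compounds for 15 min at room temperature. Nitrocefin was then added from an 800 uM solution, and hydrolysis was followed at 480 nm.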
# FBPA Giardia inh = blocks Giardia fructose-bisphosphate aldolase activity; A8B2U2; purified Giardia FBPA; Potency, µM (titrated, usually from 59.6 µM), without a hit: top-dose activity, negative = inhibition, hits mostly inhibitors; 290,000 compounds, 0.71% hits; AID 2451; further: potency means the concentration at half of the fitted maximal effect; on the % scale 0 is the no-effect control and ±100 the full control effect; nearly all actives have a fitted effect of over 55% in size
# Target sequence (A8B2U2 whole entry, looked up): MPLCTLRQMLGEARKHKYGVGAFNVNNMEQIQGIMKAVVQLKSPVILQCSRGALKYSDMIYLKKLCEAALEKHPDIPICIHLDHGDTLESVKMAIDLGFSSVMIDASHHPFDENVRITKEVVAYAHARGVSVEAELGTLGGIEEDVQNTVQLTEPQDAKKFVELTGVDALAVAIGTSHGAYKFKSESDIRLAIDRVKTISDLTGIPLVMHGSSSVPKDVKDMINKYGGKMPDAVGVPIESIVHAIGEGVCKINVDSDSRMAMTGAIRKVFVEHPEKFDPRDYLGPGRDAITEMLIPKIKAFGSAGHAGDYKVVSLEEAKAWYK
#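 40 nM FBPA preincubated 10 min at RT with compound (up to 57.5 uM final), then substrate plus GAPDH/TPI/NAD/arsenate coupling and diaphorase/resazurin added. Fluorescence read after 20 min at RT, 525/598 nm.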
# AmpC inh detg = AmpC beta-lactamase inhibition with detergent present; AmpC hydrolysis of nitrocefin, absorbance 480 nm, 0.01% Triton; Potency, µM (highest dose often 114 µM), without a hit: at the highest dose activity change, negative = inhibition, usual class: inhibitors; 370,000 compounds, 0.041% hits; AID 485294;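 further: potency means the concentration at half of the fitted maximal effect; 0% = no-compound wells and -100% = no-enzyme wells; nearly all actives have a fitted effect of over 25% in size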
#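 AmpC (5.3 nM in the dispensed reagent) in 20 mM phosphate pH 7.0 with 0.01% (detergent screen) or 0.0001% Triton X-100 was preincubated with compounds for 15 min at room temperature. Nitrocefin was then added from an 800 uM solution, and hydrolysis was followed at 480 nm.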
# SARS PLpro yeast-2 = Inhibits SARS-CoV PLP in yeast, hit validation. shares compounds with SARS PLpro yeast-1. yeast expressing SARS-CoV PLpro, growth phenotype rescue. calls only. 1,000 compounds, 19% hits. AID 652038; call rule not given here
# * marks the source's active call; other numbers are inactive results; i = inactive; ? = inconclusive; . = no result shown; + = active, no number; [ ] = remark or other dose. Rows were chosen to be rich in hits. Some 1.1% of all compounds tested hit in one or more screens of this group. Unless noted, the call rests on the fitted dose curve; in most records, active means well fitted curve in the direction sought with a large enough effect; inconclusive means small, poorly fitted or top-dose-only effect, or another doubt; inactive means no such curve, though single readings can be large; an effect the other way counts as inactive or inconclusive.
SMILES,SARS PLpro yeast-1,AmpC no deterg,FBPA Giardia inh,AmpC inh detg,SARS PLpro yeast-2
Cc1ccc(O)c(N=NC2=C(O)CC(C)(C)CC2=O)c1,18µM*,-16%,-29%,0%,+
CC#CCN1c2ccccc2[C@]23C[C@@H](C(=O)OC)N(S(=O)(=O)c4ccc5c(c4)OCCN5C)C2=NC(C(=O)OC)=C(C(=O)OC)[C@H]13,.,.,1%[12.9 µM],.,.
COc1ccc(/C=N/NC(=O)c2ccc(Cn3cc([N+](=O)[O-])cn3)o2)cc1O,-2%,-14%,2%,?,.
CCOC(=O)c1ccc(NC2=CC(=O)C(=O)c3ccccc32)cc1,-2%,-21%,.,-7%,.
O=C1OCCN1C(=O)[C@H]1[C@H](c2ccccc2)C(c2cccc(Cl)c2)=NN1c1ccccc1,?,-17%,-9%,.,+
O=C(CCNS(=O)(=O)c1cccs1)Nc1ccccc1F,?,-23%,3%,1%,i
CCc1ccc(C2=C(C)C(N3CCC(C(=O)NCCc4ccco4)CC3)=NS2(=O)=O)cc1,.,.,.,7%,.
Cn1c(=O)c2c(nc(CO)n2C)n(C)c1=O,5%,-20%,0%,3%,.
O=C(/C=C/c1cccs1)NC(=S)NNC(=O)Cc1cccs1,?,-33%,?,?,+
C=CCn1c(O)c(N=NC(=S)Nc2ccccc2F)c2ccccc21,-2%,?,-9%,-1%,.
NC(=O)c1c(NC(=O)CN2CCCC2)sc2c1CCCC2,2%,46%,3%,-15%,.
CCCC(=O)NC(c1ccc(N(C)C)cc1)c1ccc2cccnc2c1O (configuration not stated),7.1µM*,34%,?,?,?
COc1ccccc1NC(c1cccnc1)c1ccc2cccnc2c1O (configuration not stated),4.5µM*,-23%,?,?,?
CCOc1ccc(NC(=O)Cn2cc(C(=O)c3ccccc3)c(=O)c3cc4c(cc32)OCCO4)cc1,.,.,.,9%,.
CCNC(=S)N/N=C(\C)c1ccc(Cl)s1,?,-50%,4%,-10%,+
Cc1c(N/N=C(\C#N)C(=O)c2ccc(Cl)cc2)c(=O)n(-c2ccccc2)n1C,13µM*,-16%,?,7%,i
Cn1c(=O)c(Cc2ccccc2)c(O)c2ccccc21,10µM*,-4%,-10%,1%,?
Cc1ccc2nc(C)/c(=N\O)c(C)nc2c1,-5%,-22%,.,?,.
NC(=O)C(=O)NN=C1C2CC3CC(C2)CC1C3,-6%,-17%,-10%,1%,.
CCCC(=O)NC(c1ccccc1Cl)c1ccc2cccnc2c1O (configuration not stated),2.2µM*,-26%,14%,-4%,+
CCC(NC(=O)Nc1cc(OC)ccc1OC)c1c(-n2cccc2)sc2c1CCN(CC)C2 (configuration not stated),.,.,.,4%,.
Cc1cc(/C=C2\SC(=S)NC2=O)c(C)n1-c1ccccc1,-1%,-43%,4%,8%,.
COc1ccc(N(CC(=O)Nc2nccs2)S(=O)(=O)c2c(C)nn(C)c2C)cc1,?,-16%,-6%,?,i
CC(C)(C)CNc1nc(C#N)nc(Nc2ccccc2)n1,.,.,-6%,.,.
O=C(COC(=O)c1cccnc1Cl)NC1CCCCCC1,3.2µM*,-15%,.,.,i
SMILES,SARS PLpro yeast-1,AmpC no deterg,FBPA Giardia inh,AmpC inh detg,SARS PLpro yeast-2
CC(C)(C)C(=O)NCC(c1ccc2c(c1)OCO2)N1CCOCC1 (configuration not stated),.,.,.,1%,.
CN(C(=O)c1ccccc1-c1ncc[nH]1)C1CCCN(Cc2ccccc2F)C1 (configuration not stated),16µM*,-5%,.,5%,i
CC1(C)CC(=O)C(N=Nc2cc(Cl)c(Cl)c(Cl)c2)=C(O)C1,-1%,-38%,-10%,-5%,.
CC1CCCN(c2nc3c(c(=O)[nH]c(=O)n3C)n2CCCc2ccccc2)C1 (configuration not stated),?,-6%,5%,?,i
COC(=O)C1=C(C(=O)OC)[C@@H]2N(C)c3ccc(OC)cc3[C@@]23C[C@@H](C(=O)OC)N(S(=O)(=O)c2ccc(C(F)(F)F)cc2)C3=N1,.,.,-5%[12.9 µM],.,.
CCN(CC(=O)Nc1ccccc1OC)CC(=O)Nc1ccccc1C(F)(F)F,1%,75%,-5%,?,.
COc1ccc(C(NC(C)=O)c2cc(Cl)c3cccnc3c2O)cc1 (configuration not stated),10µM*,3%,12%,?,i
C(=N\Nc1nncc2ccccc12)/c1ccccn1,13µM*,-5%,-17%,-7%,i
CC(=O)Nc1ccc(SCC(c2ccccc2)N2CCN(C)CCC2=O)cc1 (configuration not stated),.,.,6%,.,.
Nc1nc(Cl)nc2c1ncn2C1OC(CO)C(O)C1F (configuration not stated),.,.,7%,.,.
CCOc1ccc(N(C(=O)Nc2ccccc2)C2=NCCC2)cc1,-7%,3%,-14%,-15%,.
O=[N+]([O-])c1ccc(-c2csc(N/N=C/c3cccnc3)n2)cc1,-1%,-23%,-5%,0%,.
C/C(=N\NC(=O)c1ccccc1)c1c(C)[nH]n(-c2ccccc2)c1=O,6.3µM*,-35%,5%,-1%,i
Fc1ccc(-c2csc(=S)[nH]2)cc1,0%,-8%[2.29 µM],12%,-4%,.
Cc1cc(-c2n[nH]c(=S)n2CC(C)C)cs1,?,-28%,4%,-16%,+
O=C(/C=C/c1ccccc1)Nn1cnnc1,5%,-11%,8%,?,.
COc1cc2oc(-c3ccccc3)cc(=O)c2cc1O,.,.,2%,.,.
Cc1ccc(SC(C)C(=O)Nc2c(C)n(C)n(-c3ccccc3)c2=O)cc1 (configuration not stated),?,-7%,14%,3%,+
CC#CCN1c2ccccc2[C@]23C[C@@H](C(=O)OC)N(S(=O)(=O)c4ccc(C#N)cc4)C2=NC(C(=O)OC)=C(C(=O)OC)[C@H]13,.,.,4%[12.9 µM],.,.
CSCC[C@H](NC(=O)[C@H](CCCNC(=N)N)NC(=O)[C@H](Cc1ccc(O)cc1)NC(=O)[C@@H]1CCCN1C(=O)CNC(=O)[C@H](CCC(=O)O)NC(=O)[C@H](CC(=O)O)NC(=O)[C@H](CCCCN)NC(=O)[C@H](CCCCN)NC(=O)[C@H](CCC(=O)O)NC(=O)[C@H](C)N)C(=O)N[C@@H](CCC(=O)O)C(=O)N[C@@H](Cc1cnc[nH]1)C(=O)N[C@@H](Cc1ccccc1)C(=O)N[C@@H](CCCNC(=N)N)C(=O)N[C@@H](Cc1c[nH]c2ccccc12)C(=O)NCC(=O)N[C@@H](CO)C(=O)N1CCC[C@H]1C(=O)N1CCC[C@H]1C(=O)N[C@@H](CCCCN)C(=O)N[C@@H](CC(=O)O)C(=O)O,.,.,-1%,.,.
Cc1ccc2[nH]c(=S)cc(C)c2c1,22µM*,-24%,6%,?,+
CCOc1cc2c3c(c1)C1(Nc4ccccc4S1)C(=O)N3C(C)(C)CC2C (configuration not stated),-22%,-25%,1%,-5%,.
COc1ccc(N2CCN(C(=O)c3sc4nc5n(c(=O)c4c3C)CCC5)CC2)cc1,.,.,.,19%,.
Cn1c(=O)c2c(nc(N3CCCC3)n2C)n(C)c1=O,2%,-5%,-6%,-12%,.
Oc1ccccc1/C=N/Nc1ncc(Br)cn1,?,-21%,-5%,-11%,i
